Assay [1] is described as follows: qHTS RealTime-Glo MT Cell Viability Assay in HEK293 cells - 16 hour (AID 1224872). Also: nearly all actives have a fitted effect of over 50% in size. Also: potency is read from the fitted curve at half-maximal effect. The method, boiled down:
(§1)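 Cells + reagent dispensed (600 cells/well, HEK293) → 5 h at 37 C/5% CO2 → 23 nL compound in DMSO pinned → 40 h at 37 C → luminescence read at 0, 8, 16, 24, 32, 40 h.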

Assay [2] in a line: qHTS RealTime-Glo MT Cell Viability Assay in HepG2 cells - 8 hour (AID 1224873). Also: nearly all actives have a fitted effect of over 55% in size. Also: potency is read from the fitted curve at half-maximal effect. The method, boiled down:
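Real-time viability: cells seeded at 600 per well together with NanoLuc and cell-permeant prosubstrate, compounds added after 5 h incubation. Luminescence tracked at 0, 8, 16, 24, 32 and 40 h of exposure.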
In general terms: In qHTS, concentration-response curves come from the screen itself.

Assay [3] is described as follows: qHTS RealTime-Glo MT Cell Viability Assay in HEK293 cells - 40 hour (AID 1224874). Also: nearly all actives have a fitted effect of over 50% in size. Also: potency is read from the fitted curve at half-maximal effect. The following applies: RealTime-Glo luminescence; max response: stronger effect = lower value. The method, boiled down:
(§2)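 Nonlytic bioluminescent viability monitoring. HEK293 at 600 cells/well with reagent; 5 h settle; compound transfer by pintool; plates held at 37 C and read at set time points.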

Assay [4] can be described thus: A CellTox Green Cytotoxicity Assay to monitor cytotoxicity in HEK293 cells - 24 hour (AID 1224875). Also: nearly all actives have a fitted effect of over 45% in size. Also: potency is read from the fitted curve at half-maximal effect. Put shortly:
(§3)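 Cytotoxicity was tracked continuously in HEK293 cells by a DNA-binding dye excluded from viable cells. Compounds were transferred in DMSO 5 h after seeding; fluorescence was recorded at intervals up to 40 h.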

Assay [5] in a line: A CellTox Green Cytotoxicity Assay to monitor cytotoxicity in HepG2 cells - 16 hour (AID 1224876). Also: nearly all actives have a fitted effect of over 45% in size. Also: potency is read from the fitted curve at half-maximal effect. Put shortly:
(§4)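 Real-time, homogeneous cytotoxicity readout: dead-cell DNA staining by CellTox Green in HepG2 monolayers, fluorescence measured at timed intervals up to 40 h of continuous compound exposure.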

Assay [6] is described as follows: qHTS RealTime-Glo MT Cell Viability Assay in HepG2 cells - 32 hour (AID 1224877). Also: nearly all actives have a fitted effect of over 55% in size. Also: potency is read from the fitted curve at half-maximal effect. The method, boiled down:
(§5)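 Real-time, nonlytic viability: 600 HepG2 cells/well mixed with NanoLuc enzyme plus prosubstrate; 5 h settle, compound (DMSO) added by pintool; luminescence monitored over 40 h at 37 C.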

Assay [7] in a line: A CellTox Green Cytotoxicity Assay to monitor cytotoxicity in HepG2 cells - 24 hour (AID 1224878). Also: nearly all actives have a fitted effect of over 45% in size. Also: potency is read from the fitted curve at half-maximal effect. The method, boiled down:
as §4

The nature of assay [8]: A CellTox Green Cytotoxicity Assay to monitor cytotoxicity in HepG2 cells - 40 hour (AID 1224879). Also: nearly all actives have a fitted effect of over 40% in size. Also: potency is read from the fitted curve at half-maximal effect. Put shortly: as §4
Assay [9] can be described thus: qHTS RealTime-Glo MT Cell Viability Assay in HEK293 cells - 0 hour (AID 1224880). Also: top concentration of the series differs between compounds; nearly all actives have a fitted effect of over 45% in size. Put shortly: as §2
The nature of assay [10]: A CellTox Green Cytotoxicity Assay to monitor cytotoxicity in HEK293 cells - 32 hour (AID 1224881). Also: nearly all actives have a fitted effect of over 40% in size. Also: potency is read from the fitted curve at half-maximal effect. The method, boiled down:
as §3

Assay [11] is described as follows: A CellTox Green Cytotoxicity Assay to monitor cytotoxicity in HepG2 cells - 0 hour (AID 1224882). Also: nearly all actives have a fitted effect of over 35% in size. The method, boiled down: as §4
Assay [12] can be described thus: A CellTox Green Cytotoxicity Assay to monitor cytotoxicity in HEK293 cells - 8 hour (AID 1224884). Also: nearly all actives have a fitted effect of over 35% in size. The method, boiled down: as §3
The nature of assay [13]: qHTS RealTime-Glo MT Cell Viability Assay in HepG2 cells - 16 hour (AID 1224885). Also: nearly all actives have a fitted effect of over 50% in size. Also: potency is read from the fitted curve at half-maximal effect. Put shortly: as §5
The nature of assay [14]: qHTS RealTime-Glo MT Cell Viability Assay in HEK293 cells - 24 hour (AID 1224886). Also: nearly all actives have a fitted effect of over 50% in size. Also: potency is read from the fitted curve at half-maximal effect. Put shortly: as §1
The nature of assay [15]: qHTS RealTime-Glo MT Cell Viability Assay in HEK293 cells - 8 hour (AID 1224887). Also: nearly all actives have a fitted effect of over 50% in size. Also: potency is read from the fitted curve at half-maximal effect. The method, boiled down:
as §2

A short description of assay [16]: A CellTox Green Cytotoxicity Assay to monitor cytotoxicity in HEK293 cells - 16 hour (AID 1224888). Also: nearly all actives have a fitted effect of over 35% in size. Also: potency is read from the fitted curve at half-maximal effect. Put shortly: as §3
The nature of assay [17]: qHTS RealTime-Glo MT Cell Viability Assay in HepG2 cells - 0 hour (AID 1224889). Also: nearly all actives have a fitted effect of over 50% in size. The method, boiled down:
as §5

The nature of assay [18]: A CellTox Green Cytotoxicity Assay to monitor cytotoxicity in HepG2 cells - 8 hour (AID 1224890). Also: nearly all actives have a fitted effect of over 45% in size. Also: potency is read from the fitted curve at half-maximal effect. Put shortly: as §4
Assay [19] in a line: qHTS assay to identify small molecule antagonists of the estrogen receptor alpha (ER-alpha) signaling pathway using the BG1 cell line in the presence of 0.1 nM 17-beta-estradiol - cell viability counter screen (AID 1259241). Also: nearly all actives have a fitted effect of over 40% in size. Also: potency is read from the fitted curve at half-maximal effect. Put shortly: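 The cell line endogenously expresses full-length ER-alpha and carries four EREs driving luciferase. Cells are cultured 5 days hormone-free, treated 22 hr with compounds and 0.1 nM estradiol, then viability is read by fluorescence.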

The nature of assay [20]: A CellTox Green Cytotoxicity Assay to monitor cytotoxicity in HepG2 cells - 32 hour (AID 1224883). Also: nearly all actives have a fitted effect of over 50% in size. Also: potency is read from the fitted curve at half-maximal effect. Put shortly: as §4

Molecules are shown by their SMILES. Values joined by “and” are separate entries in the source; they are usually repeats but may differ in a detail not shown here. Identical values can stand only once. Records with an inconclusive call do not appear. Where a structure was tested more than once in an assay, its records may differ in their call. Active and inactive are the calls of the source. Calls follow the shape of the dose curve; as a rule, active = well fitted curve in the direction sought with a large enough effect in the repeat runs; inconclusive = weak or mixed curves; inactive = no such curve, though single readings can be large; an effect the other way counts as inactive or inconclusive.
% is scaled to controls: 0 for no effect and ±100 for the full control effect.

Regarding `C=C(C)C(=O)OCC(O)COc1ccc(C(C)(C)c2ccc(OCC(O)COC(=O)C(=C)C)cc2)cc1` (configuration not stated), the Potency is 9.77 µM (active) in assay [1]; 19.5 µM (active) in assay [2]; 13.8 µM (active) in assay [3]; 21.9 µM (active) in [6]; 43.6 µM (active) in assay [8]; 19.5 µM (active) in assay [13]. For the same compound, the Potency in [14] is 11 µM (active); in assay [15], 11 µM (active); in assay [19] it was 27.3 µM (active). Moreover, the Potency entry in assay [4], in [5], in [7], in [9], in [10] and in assay [11] was “inactive” throughout. The Potency entry in assay [12], in [16], in assay [17] and in assay [18] was “inactive” in each case.
For the compound `O=c1c(-c2ccccc2)c1-c1ccccc1`, the Potency in assay [1] was 15.1 µM (active); in [2], 23.9 µM (active); in assay [3] it was 10.7 µM (active); in [4] it was 5.35 µM (active); in assay [6] it was 15.1 µM (active); in assay [7] it was 10.7 µM (active). The Potency was 10.7 µM (active) in [8]; 5.35 µM (active) in assay [10]; 9.52 µM (active) in [20]; 19 µM (active) in assay [13]; 13.4 µM (active) in assay [14]; 16.9 µM (active) in assay [15]. Moreover, the Potency result in assay [5], in assay [9], in assay [11], in [12], in [16] and in assay [17] was “inactive” in each case. For the same compound, the Potency result in assay [18] and in [19] was “inactive” throughout.
For `CC(C)(C)c1ccc(C(=O)CCCN2CCC(OC(c3ccccc3)c3ccccc3)CC2)cc1`, the Potency in assay [1] was 8.49 µM (active); in assay [2], 19 µM (active); in assay [3] it was 9.52 µM (active); in assay [4] it was 21.3 µM (active); in assay [5], 23.9 µM (active); in assay [6], 19 µM (active). Besides, the Potency in [7] was 23.9 µM (active); in assay [8], 19 µM (active); in assay [20], 21.3 µM (active); in assay [13] it was 21.3 µM (active); in [14] it was 8.49 µM (active); in [15], 9.52 µM (active). Moreover, the results for the Potency in assay [16] and in assay [18] were 21.3 µM (active) and 23.9 µM (active), respectively. The Potency entry in [9] and in [17] was “inactive” each time.
For the compound `CC(C)(C)c1ccc(C(=O)O)cc1`, the Potency result in [1], in assay [2], in [4], in [5], in [6] and in assay [7] was “inactive” in each case. Besides, the Potency result in [8], in assay [9], in [11], in assay [12], in assay [13] and in assay [14] was “inactive” throughout. For the same compound, the Potency entry in assay [15], in assay [16], in assay [17], in [18] and in assay [19] was “inactive” each time. Further, the max response in [3] was -13.2% (inactive).
Take `CCCCCCCCOC(=O)c1ccc(O)cc1`: the Potency in [1] is 27.4 µM (active); in [3], 27.4 µM (active); in [4] it was 43.5 µM (active) and 43.6 µM (active); in assay [5], “inactive and 43.6 µM (active)”; in [7] it was “inactive and 43.6 µM (active)”; in [8], “inactive and 49 µM (active)”. For the same compound, the Potency in assay [14] was 24.5 µM (active); in [15] it was 43.5 µM (active); in [16], 48.8 µM (active) and 49 µM (active). Besides, the Potency entry in assay [2], in assay [6], in assay [9], in [11], in assay [13] and in assay [18] was “inactive” each time. Moreover, in assay [19], the Potency entry was “inactive”.
In the case of `CCN(Cc1cccnc1)C(=O)c1cccc(Cl)c1[C@]1(C)C(=O)N(Cc2ccc(OC)cc2OC)c2ccc(Cl)cc21`, the Potency in assay [1] is 22.9 µM (active); in assay [2], 20.4 µM (active); in [3], 20.4 µM (active); in [14], 20.4 µM (active); in [15], 20.4 µM (active). In addition, the Potency result in assay [4], in assay [5], in assay [7], in assay [8], in [9] and in assay [10] was “inactive” in each case. Besides, the Potency result in assay [11], in [20], in assay [12], in assay [16], in assay [17] and in assay [18] was “inactive” in each case. In addition, the Potency entry in assay [19] is “inactive”.

The values are drawn from PubChem BioAssay (Tox21).
